AmpC inh detg = blocks E. coli AmpC beta-lactamase in detergent assay | P00811 | AmpC hydrolysis of nitrocefin, absorbance 480 nm, 0.01% Triton | Potency, µM (series often up to 114 µM), most hits filed as inhibitors | 370,000 compounds, 0.041% hits | AID 485294; further: nearly all actives have a fitted effect of over 25% in size
Target sequence (P00811 whole entry, looked up): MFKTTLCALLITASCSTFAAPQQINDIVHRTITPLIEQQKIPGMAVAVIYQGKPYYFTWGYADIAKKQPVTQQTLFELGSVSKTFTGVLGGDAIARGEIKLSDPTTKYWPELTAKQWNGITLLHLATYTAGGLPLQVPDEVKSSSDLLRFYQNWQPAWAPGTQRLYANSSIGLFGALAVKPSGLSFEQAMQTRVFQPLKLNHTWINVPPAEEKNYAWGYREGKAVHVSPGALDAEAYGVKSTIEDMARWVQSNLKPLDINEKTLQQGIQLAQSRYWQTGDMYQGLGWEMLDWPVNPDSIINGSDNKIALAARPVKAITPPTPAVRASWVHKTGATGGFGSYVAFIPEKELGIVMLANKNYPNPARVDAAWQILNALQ
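20 mM phosphate pH 7.0 + 0.01% (detergent screen) or 0.0001% Triton X-100; 5.3 nM AmpC reagent; cpd preinc 15 min RT; nitrocefin (800 uM stock) to start; A480 q20 s × 4 min; Activity was normalised to no-enzyme and no-compound control wells.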
FMDV inh = foot and mouth disease virus antiviral activity; FMDV antiviral cell-based qHTS; Potency, µM (top dose mostly 57.9 µM), usual class: inhibitors; 410,000 compounds, 1.2% hits; AID 1159524; calls by dose curve; tested in HEK293T cells; further: read-out not given here; nearly all actives have a fitted effect of over 45% in size
Sm TGR block = inhibitors of Schistosoma mansoni thioredoxin glutathione reductase | Q962Y6 | purified TGR, DTNB reduction, TNB absorbance 405 nm | Potency, µM (doses to about 114 µM), hits mostly inhibitors | 360,000 compounds, 3% hits; further: nearly all actives have a fitted effect of over 60% in size
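First, TGR (20 nM dispensed) and NADPH were mixed with compound. Second, a 15 min room-temperature incubation followed. Third, further NADPH and then DTNB were added to start the reaction. Finally, TNB absorbance was monitored kinetically.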
AMA1-RON2 inh = AMA1-RON2 (P. falciparum) interaction inhibition; AlphaScreen AMA1-biotinylated RON2 peptide binding; Potency, µM (doses to about 58.2 µM), most hits filed as inhibitors; 360,000 compounds, 0.2% hits; further: nearly all actives have a fitted effect of over 45% in size
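AMA1 (3D7) with his tag at 25 nM final met compounds first, then biotinylated RON2 peptide at 25 nM; detection used donor plus acceptor beads, 10 µg/mL apiece, read by AlphaScreen after 30 min at room temperature.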
AmpC inh no detg = AmpC beta-lactamase inhibition without detergent; AID 485341; AmpC nitrocefin hydrolysis, absorbance 480 nm, 0.0001% Triton; Potency, µM (titrated, usually from 57.1 µM), usual class: inhibitors; P00811; 330,000 compounds, 0.52% hits; further: nearly all actives have a fitted effect of over 20% in size
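AmpC (5.3 nM in the dispensed reagent) in 20 mM phosphate pH 7.0 with 0.01% (detergent screen) or 0.0001% Triton X-100 was preincubated with compounds for 15 min at room temperature. Nitrocefin was then added from an 800 uM solution, and hydrolysis was followed at 480 nm.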
Numbers stand for hits; n = inactive; u = inconclusive; x = no result shown; [ ] = remark or other dose. The list is not random: actives were taken first. Their share in the collection is about 4.1%. Unless noted, the call rests on the fitted dose curve; in most records, active means well fitted curve in the direction sought with a large enough effect; inconclusive means small, poorly fitted or top-dose-only effect, or another doubt; inactive means no such curve, though single readings can be large; an effect the other way counts as inactive or inconclusive.

SMILES	AmpC inh detg	FMDV inh	Sm TGR block	AMA1-RON2 inh	AmpC inh no detg
CCOc1ccccc1NC(=O)C(NS(=O)(=O)c1cccc2nsnc12)c1ccccc1 (centres undefined)	n	n	n	x	x
CCOc1ccc(CNC(=O)CCCn2c(=O)c3cccn3c3cccnc32)cc1	n	n	n	x	x
CCN(CC)C(=O)COC(=O)c1ccc(O)cc1	n	n	n	n	x
CSc1ccc(CN(C)C(=O)c2cccc(S(=O)(=O)N3CCN(Cc4ccccc4)CC3)c2)cc1	n	16µM	n	n	n
Cc1ccc(Nc2ccc(N3CCN(C(=O)c4ccc([N+](=O)[O-])cc4Cl)CC3)nn2)cc1	n	u	n	x	x
Cc1ccc(S(=O)(=O)N2CCC(C(=O)Nc3ccccc3N3CCCC3)CC2)cc1	n	n	n	n	n
O=[N+]([O-])c1cc([As](=O)(O)c2ccc(O)c([N+](=O)[O-])c2)ccc1O	n	n	14µM	n	n
CCc1ccc(C(=O)c2cn(CC(=O)Nc3ccc4c(c3)OCO4)c3cc(OC)c(OC)cc3c2=O)cc1	n	n	n	x	x
Cc1ccccc1OCC(=O)Nc1nnc(-c2ccncc2)s1	n	n	n	n	n
Cn1c(C(=O)NCCc2ccccc2)cc2cc(S(=O)(=O)N3CCCCC3)ccc21	n	u	n	x	x
Cc1ccc(S(=O)(=O)N2CCCNCC2)cc1	n	n	15.8µM	n	n
Cc1ccc(C(=O)NC2(C(F)(F)F)C(=O)Nc3c2c(=O)[nH]c(=O)n3CCc2ccccc2)cc1 (centres undefined)	n	n	n	x	x
Clc1ccc(C2=CC(c3ccco3)n3ncnc3N2)cc1 (centres undefined)	n	n	50µM	n	n
Cc1cc(NC2CCCC2)n2nc(C)c(-c3ccccc3)c2n1	n	n	n	n	n
O=C(O)c1cc(O)ccc1O	x	n	x	n	x
Cc1cc(C(=O)COc2cccnc2[N+](=O)[O-])c(C)n1Cc1cccs1	n	7.9µM	n	n	n
O=C(COc1cccnc1[N+](=O)[O-])c1ccc(Cl)s1	n	n	2µM	n	u
CN(CCOc1ccc(Cl)cc1)C(=O)c1cccc(S(=O)(=O)N2CCN(Cc3ccccc3)CC2)c1	x	10µM	x	n	x
COc1ccc(CCNC(=O)c2ccc3c(c2)OCO3)cc1	u	n	n	n	n
O=C(NCCc1ccccc1)c1ccc2nc(-c3ccco3)c(-c3ccco3)nc2c1	n	n	1.3µM	n	16µM
Cc1ccc(-c2c(C#N)c(N)nc3c2CCCCC3)o1	u	n	n	n	n
O=[N+]([O-])c1ccccc1/C=N\N1CCN(Cc2ccccc2Cl)CC1	u	n	n	20µM	n
O=C(C1=C[C@@H]2[C@H]3C(=O)N(c4ccccc4)C(=O)[C@H]3[C@@H](C(=O)c3ccc(Cl)cc3)N2C=C1)c1ccccc1	n	x	14µM	x	n
O=C(O)C1=CC(=C(c2ccc(O)c(C(=O)O)c2)c2ccc(O)c(C(=O)O)c2)C=CC1=O	8.9µM	n	n	x	8.9µM
Cc1cc(C(=O)COC(=O)c2ccccc2Br)c(C)n1CC1CCCO1 (centres undefined)	n	0.4µM	n	n	n
SMILES	AmpC inh detg	FMDV inh	Sm TGR block	AMA1-RON2 inh	AmpC inh no detg
Cc1ccc(S(=O)(=O)N(CC(=O)NCCSCc2ccco2)c2cc(C)ccc2C)cc1	x	n	x	n	x
CN(C)c1ccc(Nc2ncnc3c2c(-c2ccccc2)cn3-c2cccc(Cl)c2)cc1	n	n	n	x	x
COC(=O)N/N=C/c1c(C)c(C(=O)c2ccc(F)cc2)n2ccccc12	n	35µM	n	n	n
COC(=O)[C@@H]1CCCN1C(=O)c1cc(NC(=O)C2CCC2)c2c(c1)nc(-c1ccncc1)n2C	x	n	x	x	x
Cc1ccccc1OCC(=O)Nc1nc(-c2ccncc2)cs1	n	28µM	n	n[11.6 µM]	n
COc1cc(/C=C/C(=O)OCC(=O)Nc2oc(C)c3c(C)n[nH]c(=O)c23)ccc1OC(F)F	n	n	22µM	n	u
Cc1nn(CC(=O)Nc2ccc3c(c2)nc2n3CCOC2)c(=O)c2ccccc12	n	n	n	n	n
CCn1cc(CN2Cc3ccccc3OC(c3ccccc3OC)C2)c(C)n1 (centres undefined)	x	n	x	x	x
Oc1ccc(N2CCN(C(c3ccncc3)c3nnnn3C3CCCC3)CC2)cc1 (centres undefined)	n	x	n	n	n
Cc1ccc(C(=O)NCc2ccco2)cc1S(=O)(=O)N1CCCC1	n	n	40µM	n	u
COc1cccc(-c2cnc(-c3ccncc3)nc2C2CCN(C(=O)Cc3csc(C)n3)CC2)c1	x	n	x	x	x
Cc1ccc(N2CCN(/N=C/c3ccccc3[N+](=O)[O-])CC2)cc1	n	n	n	u	n
CCCCC(NC(C)=O)c1nc2ccccc2[nH]1 (centres undefined)	n	n	n	n	40µM
Cc1ccccc1C(=O)NC(C)c1nnc2n1CCN(Cc1ccccc1F)CC2 (centres undefined)	x	n	x	x	x
CC(=O)Nc1ccc(NC(=O)c2ccc(S(=O)(=O)N(C)c3ccccc3)cc2)cc1	n	u	n	n	n
CCN(CC)c1ccc(S(=O)(=O)N2CCOCC2)cc1NC(=O)C1CC1	n	n	n	n	n
CN(C)S(=O)(=O)c1cccc2c1C(=O)c1ccccc1C2=O	n	n	25µM	n	n
CC(C)(C)OC(=O)N1CCC(c2c(C(=O)NCc3ccccc3)cnn2-c2ccc(F)cc2)CC1	n	n	n	x	x
Clc1ccccc1C1=CC(c2ccco2)n2ncnc2N1 (centres undefined)	n	n	13µM	n	n
N#Cc1c(C#N)c(SSc2c(C#N)c(C#N)c(N)n2-c2ccccc2)n(-c2ccccc2)c1N	x	40µM	x	n	x
COc1ccc2[nH]cc(CCNc3ncncc3-c3ccccc3C)c2c1	x	20µM	x	x	x
Cc1ccc(CCNC(=O)Cn2ncc3c([nH]c4ccc(C)cc43)c2=O)cc1	n	n	n	x	x
COc1ccccc1C(=O)N1CCOc2ccc(C(C)(O)CCn3cccn3)cc2C1 (centres undefined)	x	n	x	x	x
CCCn1nnc(NC(=O)/C=C/c2ccco2)n1	n	n	5.6µM	n	n
CC/C(=N\Nc1ccccc1[N+](=O)[O-])c1ccc(O)cc1	n	n	n	16µM	n
O=C(NCCN1CCCCC1)c1ccc(Cn2c(SCc3ccc(F)cc3)nc3cccnc32)cc1	n	n	n	x	x
CCc1ccccc1N1C(=O)NC(=O)/C(=C\c2cc(C)n(C)c2C)C1=O	n	n	n	n	n
CC(C)N(C(=O)COC(=O)c1ccc(O)cc1)C(C)C	n	n	n	n	3.98µM

From PubChem
